Test results as given in PMC11006913.

Tests used:
Assay in all cases: PBM; 200 nM protein, PBS
Settings in all cases: dsDNA, one strand shown
HESX1 [1] = target: HESX1 (Homo sapiens, UniProt Q9UBX0 95-180, R165K)
SHOX [2] = target: SHOX (Homo sapiens, UniProt O15266 103-189)
ALX4 = ALX4 (Homo sapiens, UniProt Q9H161 200-286, Q225E)
HESX1 [3] = target: HESX1 (Homo sapiens, UniProt Q9UBX0 95-180)
MSX2 = MSX2 (Homo sapiens, UniProt P35548 130-214, R199I)
ALX1 [4] = target: ALX1 (Homo sapiens, UniProt Q15699 118-204, L144V)
ALX3 [5] = target: ALX3 (Homo sapiens, UniProt O95076 139-225, N203Q)
SHOX [6] = target: SHOX (Homo sapiens, UniProt O15266 103-189, R173C)
ALX1 [7] = target: ALX1 (Homo sapiens, UniProt Q15699 118-204, L144R)
ALX3 [8] = target: ALX3 (Homo sapiens, UniProt O95076 139-225)
PROP1 [9] = target: PROP1 (Homo sapiens, UniProt O75360 56-141)
HESX1 [10] = target: HESX1 (Homo sapiens, UniProt Q9UBX0 95-180, R109Q)
PROP1 [11] = target: PROP1 (Homo sapiens, UniProt O75360 56-141, R99H)
ALX3 [12] = target: ALX3 (Homo sapiens, UniProt O95076 139-225, L168Q)
HESX1 [13] = target: HESX1 (Homo sapiens, UniProt Q9UBX0 95-180, P111T)
ALX3 [14] = target: ALX3 (Homo sapiens, UniProt O95076 139-225, L168V)
PROP1 [15] = target: PROP1 (Homo sapiens, UniProt O75360 56-141, F88S)
HESX1 [16] = target: HESX1 (Homo sapiens, UniProt Q9UBX0 95-180, F115L)
ALX1 [17] = target: ALX1 (Homo sapiens, UniProt Q15699 118-204)
ALX3 [18] = target: ALX3 (Homo sapiens, UniProt O95076 139-225, N203S)
Chain of ALX3 (Homo sapiens, UniProt O95076 139-225, N203S) (O95076 139-225 N203S): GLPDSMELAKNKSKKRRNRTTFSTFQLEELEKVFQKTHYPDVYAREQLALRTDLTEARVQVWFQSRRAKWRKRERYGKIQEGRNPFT

Chain of ALX1 (Homo sapiens, UniProt Q15699 118-204, L144V) (Q15699 118-204 L144V): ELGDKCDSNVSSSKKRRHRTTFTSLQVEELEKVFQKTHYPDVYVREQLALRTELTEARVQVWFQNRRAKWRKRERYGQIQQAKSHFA
Chain of HESX1 (Homo sapiens, UniProt Q9UBX0 95-180, R165K) (Q9UBX0 95-180 R165K): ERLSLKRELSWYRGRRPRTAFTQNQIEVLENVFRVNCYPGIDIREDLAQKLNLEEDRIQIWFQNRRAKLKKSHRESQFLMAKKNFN
Chain of PROP1 (Homo sapiens, UniProt O75360 56-141, F88S) (O75360 56-141 F88S): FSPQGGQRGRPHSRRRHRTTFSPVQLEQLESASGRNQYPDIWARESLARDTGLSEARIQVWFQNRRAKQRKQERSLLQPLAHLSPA
Chain of ALX3 (Homo sapiens, UniProt O95076 139-225) (O95076 139-225): as the sequence (O95076 139-225 N203S) above, with S65N counted along it
Chain of HESX1 (Homo sapiens, UniProt Q9UBX0 95-180, P111T) (Q9UBX0 95-180 P111T): as the sequence (Q9UBX0 95-180 R165K) above, with P17T, K71R counted along it
Chain of SHOX (Homo sapiens, UniProt O15266 103-189, R173C) (O15266 103-189 R173C): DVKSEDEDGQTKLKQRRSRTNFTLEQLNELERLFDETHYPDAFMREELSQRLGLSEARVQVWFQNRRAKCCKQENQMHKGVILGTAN
Chain of HESX1 (Homo sapiens, UniProt Q9UBX0 95-180) (Q9UBX0 95-180): as the sequence (Q9UBX0 95-180 R165K) above, with K71R counted along it
Chain of MSX2 (P35548 130-214 R199I): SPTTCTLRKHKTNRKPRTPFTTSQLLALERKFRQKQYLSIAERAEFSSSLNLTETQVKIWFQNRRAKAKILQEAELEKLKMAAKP
Chain of ALX4 (Q9H161 200-286 Q225E): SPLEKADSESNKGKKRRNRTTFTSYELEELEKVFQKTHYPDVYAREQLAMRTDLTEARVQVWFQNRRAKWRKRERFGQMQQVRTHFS
Chain of ALX3 (Homo sapiens, UniProt O95076 139-225, L168Q) (O95076 139-225 L168Q): as the sequence (O95076 139-225 N203S) above, with L30Q, S65N counted along it
Chain of PROP1 (Homo sapiens, UniProt O75360 56-141) (O75360 56-141): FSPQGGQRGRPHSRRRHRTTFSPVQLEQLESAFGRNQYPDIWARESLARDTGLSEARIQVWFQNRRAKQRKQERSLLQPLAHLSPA
Chain of HESX1 (Homo sapiens, UniProt Q9UBX0 95-180, R109Q) (Q9UBX0 95-180 R109Q): as the sequence (Q9UBX0 95-180 R165K) above, with R15Q, K71R counted along it
Chain of HESX1 (Homo sapiens, UniProt Q9UBX0 95-180, F115L) (Q9UBX0 95-180 F115L): as the sequence (Q9UBX0 95-180 R165K) above, with F21L, K71R counted along it
Chain of PROP1 (Homo sapiens, UniProt O75360 56-141, R99H) (O75360 56-141 R99H): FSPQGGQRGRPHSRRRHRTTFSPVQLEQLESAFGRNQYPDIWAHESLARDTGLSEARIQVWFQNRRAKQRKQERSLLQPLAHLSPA
Chain of SHOX (Homo sapiens, UniProt O15266 103-189) (O15266 103-189): as the sequence (O15266 103-189 R173C) above, with C71R counted along it
Chain of ALX1 (Homo sapiens, UniProt Q15699 118-204) (Q15699 118-204): as the sequence (Q15699 118-204 L144V) above, with V27L counted along it
Chain of ALX1 (Homo sapiens, UniProt Q15699 118-204, L144R) (Q15699 118-204 L144R): as the sequence (Q15699 118-204 L144V) above, with V27R counted along it
Chain of ALX3 (Homo sapiens, UniProt O95076 139-225, N203Q) (O95076 139-225 N203Q): as the sequence (O95076 139-225 N203S) above, with S65Q counted along it
Chain of ALX3 (Homo sapiens, UniProt O95076 139-225, L168V) (O95076 139-225 L168V): as the sequence (O95076 139-225 N203S) above, with L30V, S65N counted along it

Sequence	binding signal (HESX1 [1])	binding signal (SHOX [2])	binding signal (ALX4)	binding signal (HESX1 [3])	binding signal (MSX2)	binding signal (ALX1 [4])	binding signal (ALX3 [5])	binding signal (SHOX [6])	binding signal (ALX1 [7])	binding signal (ALX3 [8])	binding signal (PROP1 [9])	binding signal (HESX1 [10])	binding signal (PROP1 [11])	binding signal (ALX3 [12])	binding signal (HESX1 [13])	binding signal (ALX3 [14])	binding signal (PROP1 [15])	binding signal (HESX1 [16])	binding signal (ALX1 [17])	binding signal (ALX3 [18])
ATTAATTA	14 upbm affinity estimate (log intensity, higher = more binding, comparable within an allelic series)	13.3 upbm affinity estimate (log intensity, higher = more binding, comparable within an allelic series)	14.6 upbm affinity estimate (log intensity, higher = more binding, comparable within an allelic series)	13.8 upbm affinity estimate (log intensity, higher = more binding, comparable within an allelic series)	13.4 upbm affinity estimate (log intensity, higher = more binding, comparable within an allelic series)	12.5 upbm affinity estimate (log intensity, higher = more binding, comparable within an allelic series)	8.67 upbm affinity estimate (log intensity, higher = more binding, comparable within an allelic series)	10.8 upbm affinity estimate (log intensity, higher = more binding, comparable within an allelic series)	12.1 upbm affinity estimate (log intensity, higher = more binding, comparable within an allelic series)	13.2 upbm affinity estimate (log intensity, higher = more binding, comparable within an allelic series)	12.3 upbm affinity estimate (log intensity, higher = more binding, comparable within an allelic series)	11 upbm affinity estimate (log intensity, higher = more binding, comparable within an allelic series)	12.5 upbm affinity estimate (log intensity, higher = more binding, comparable within an allelic series)	11.6 upbm affinity estimate (log intensity, higher = more binding, comparable within an allelic series)	12.5 upbm affinity estimate (log intensity, higher = more binding, comparable within an allelic series)	11.5 upbm affinity estimate (log intensity, higher = more binding, comparable within an allelic series)	8.37 upbm affinity estimate (log intensity, higher = more binding, comparable within an allelic series)	8.72 upbm affinity estimate (log intensity, higher = more binding, comparable within an allelic series)	13.2 upbm affinity estimate (log intensity, higher = more binding, comparable within an allelic series)	8.88 upbm affinity estimate (log intensity, higher = more binding, comparable within an allelic series)
CATAATTA	12.9 upbm affinity estimate (log intensity, higher = more binding, comparable within an allelic series)	12.4 upbm affinity estimate (log intensity, higher = more binding, comparable within an allelic series)	13.7 upbm affinity estimate (log intensity, higher = more binding, comparable within an allelic series)	12.9 upbm affinity estimate (log intensity, higher = more binding, comparable within an allelic series)	12.8 upbm affinity estimate (log intensity, higher = more binding, comparable within an allelic series)	12 upbm affinity estimate (log intensity, higher = more binding, comparable within an allelic series)	8.61 upbm affinity estimate (log intensity, higher = more binding, comparable within an allelic series)	10 upbm affinity estimate (log intensity, higher = more binding, comparable within an allelic series)	11.6 upbm affinity estimate (log intensity, higher = more binding, comparable within an allelic series)	12.6 upbm affinity estimate (log intensity, higher = more binding, comparable within an allelic series)	11.8 upbm affinity estimate (log intensity, higher = more binding, comparable within an allelic series)	9.21 upbm affinity estimate (log intensity, higher = more binding, comparable within an allelic series)	11.5 upbm affinity estimate (log intensity, higher = more binding, comparable within an allelic series)	10.8 upbm affinity estimate (log intensity, higher = more binding, comparable within an allelic series)	11.3 upbm affinity estimate (log intensity, higher = more binding, comparable within an allelic series)	10.4 upbm affinity estimate (log intensity, higher = more binding, comparable within an allelic series)	8.12 upbm affinity estimate (log intensity, higher = more binding, comparable within an allelic series)	7.94 upbm affinity estimate (log intensity, higher = more binding, comparable within an allelic series)	12.6 upbm affinity estimate (log intensity, higher = more binding, comparable within an allelic series)	8.73 upbm affinity estimate (log intensity, higher = more binding, comparable within an allelic series)
AGTAATTA	13 upbm affinity estimate (log intensity, higher = more binding, comparable within an allelic series)	12.7 upbm affinity estimate (log intensity, higher = more binding, comparable within an allelic series)	13.8 upbm affinity estimate (log intensity, higher = more binding, comparable within an allelic series)	13.1 upbm affinity estimate (log intensity, higher = more binding, comparable within an allelic series)	13.4 upbm affinity estimate (log intensity, higher = more binding, comparable within an allelic series)	12.2 upbm affinity estimate (log intensity, higher = more binding, comparable within an allelic series)	8.6 upbm affinity estimate (log intensity, higher = more binding, comparable within an allelic series)	10 upbm affinity estimate (log intensity, higher = more binding, comparable within an allelic series)	11.8 upbm affinity estimate (log intensity, higher = more binding, comparable within an allelic series)	12.8 upbm affinity estimate (log intensity, higher = more binding, comparable within an allelic series)	11.9 upbm affinity estimate (log intensity, higher = more binding, comparable within an allelic series)	9.52 upbm affinity estimate (log intensity, higher = more binding, comparable within an allelic series)	11.9 upbm affinity estimate (log intensity, higher = more binding, comparable within an allelic series)	11 upbm affinity estimate (log intensity, higher = more binding, comparable within an allelic series)	11.6 upbm affinity estimate (log intensity, higher = more binding, comparable within an allelic series)	10.6 upbm affinity estimate (log intensity, higher = more binding, comparable within an allelic series)	7.94 upbm affinity estimate (log intensity, higher = more binding, comparable within an allelic series)	8.09 upbm affinity estimate (log intensity, higher = more binding, comparable within an allelic series)	12.7 upbm affinity estimate (log intensity, higher = more binding, comparable within an allelic series)	8.73 upbm affinity estimate (log intensity, higher = more binding, comparable within an allelic series)
TAATTACA	12.5 upbm affinity estimate (log intensity, higher = more binding, comparable within an allelic series)	12.1 upbm affinity estimate (log intensity, higher = more binding, comparable within an allelic series)	13.5 upbm affinity estimate (log intensity, higher = more binding, comparable within an allelic series)	12.6 upbm affinity estimate (log intensity, higher = more binding, comparable within an allelic series)	13.1 upbm affinity estimate (log intensity, higher = more binding, comparable within an allelic series)	11.9 upbm affinity estimate (log intensity, higher = more binding, comparable within an allelic series)	8.51 upbm affinity estimate (log intensity, higher = more binding, comparable within an allelic series)	9.87 upbm affinity estimate (log intensity, higher = more binding, comparable within an allelic series)	11.5 upbm affinity estimate (log intensity, higher = more binding, comparable within an allelic series)	12.7 upbm affinity estimate (log intensity, higher = more binding, comparable within an allelic series)	11.8 upbm affinity estimate (log intensity, higher = more binding, comparable within an allelic series)	9.27 upbm affinity estimate (log intensity, higher = more binding, comparable within an allelic series)	11.5 upbm affinity estimate (log intensity, higher = more binding, comparable within an allelic series)	10.8 upbm affinity estimate (log intensity, higher = more binding, comparable within an allelic series)	11.1 upbm affinity estimate (log intensity, higher = more binding, comparable within an allelic series)	10.3 upbm affinity estimate (log intensity, higher = more binding, comparable within an allelic series)	7.98 upbm affinity estimate (log intensity, higher = more binding, comparable within an allelic series)	7.89 upbm affinity estimate (log intensity, higher = more binding, comparable within an allelic series)	12.5 upbm affinity estimate (log intensity, higher = more binding, comparable within an allelic series)	8.62 upbm affinity estimate (log intensity, higher = more binding, comparable within an allelic series)
